The source made the active and inactive calls.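 Rule for the calls: active = compounds whose cell count with miR-34 switched on is under 0.7 times the count with it off; inactive = the rest.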
Test: sensitizers of A549 cells to miR-34 induction, primary screen, imaging, A549 dox-inducible miR-34, nuclei and caspase counts (AID 1347080); note: test concentration not given here
Conditions: A549 miR-34 inducible, Hoechst nuclei count, 48 h
[1] = stronger effect = lower value, cell number ratio, induced over uninduced
[2] = measured here: relative caspase fold change +Dox/-Dox
[3] = measured here: total cells with miR-34 induction, stronger effect = lower value
[4] = measured here: total cells without miR-34 induction

| SMILES | fold change [1] | fold change [2] | cell count [3] | cell count [4] |
| --- | --- | --- | --- | --- |
| CCCCCCCCCCCCCCCCOC[C@H](COP(=O)([O-])OCC[N+](C)(C)C)OC(=O)CCCCCCCC(=O)O | 0.862 (inactive) | 0.772 | 4600 | 5340 |
| CCCCCOc1ccccc1C(O)CC#CCCCC(=O)OC (stereo not given) | 0.937 (inactive) | 1.89 | 5930 | 6340 |
| CCCCCCCCCCCCCCCCOC[C@H](COP(=O)([O-])OCC[N+](C)(C)C)OC(=O)CCC | 0.868 (inactive) | 0.912 | 5110 | 5890 |
| O=C1C[C@@H]2[C@@H](CC[C@@H](O)CCc3ccccc3)[C@H](O)C[C@@H]2O1 | 1.01 (inactive) | 0.657 | 6130 | 6050 |
| CCCCC1C(=O)CC[C@H]2[C@@H]1CC(=O)[C@@H]2CCCCCCC(=O)O (stereo not given in full) | 0.957 (inactive) | 0.967 | 5230 | 5460 |
| CCCCCCCC/C=C\CCCCCCCCCCCC(N)=O | 1.07 (inactive) | 0.823 | 6240 | 5820 |
| CCCCC[C@@](C)(O)/C=C/[C@@H]1[C@@H](C/C=C\CCCC(=O)OC)[C@@H](O)C[C@H]1O | 0.949 (inactive) | 1.07 | 5940 | 6260 |
| CCCCCCC[C@H](O)/C=C/[C@H]1[C@H](O)CC(=O)[C@@H]1C/C=C\CCCC(=O)O | 0.933 (inactive) | 1.19 | 5790 | 6200 |
| CC(=O)OCOC(c1ccc2ccccc2c1)P(=O)(OCOC(C)=O)OCOC(C)=O (stereo not given) | 1.11 (inactive) | 0.941 | 3180 | 2860 |
| COC(=O)CCCCCC[C@@H]1[C@@H](CC[C@@H](O)CSc2ccccc2F)[C@H](O)C[C@@H]1O | 0.962 (inactive) | 2.89 | 5920 | 6150 |
| C=C1C[C@H](O)[C@H](C/C=C\CCCC(=O)O)[C@H]1/C=C/[C@@H](O)CCCCC | 0.988 (inactive) | 1.72 | 5940 | 6010 |
| CCCCC[C@H](O)/C=C/[C@@H]1[C@@H](CCCCCCCO)[C@@H](O)C[C@H]1O | 0.922 (inactive) | 1.15 | 5540 | 6010 |
| CC(=O)OCC(=O)[C@@]12N=C(C)O[C@@H]1CC1C3CCC4=CC(=O)C=C[C@]4(C)C3[C@@H](O)C[C@@]12C (stereo not given in full) | 0.915 (inactive) | 0.993 | 6330 | 6910 |
| CCCCCCCCCCCCCCCCOC[C@H](COP(=O)([O-])OCCCCCC[N+](C)(C)C)OC(C)=O | 0.912 (inactive) | 1.73 | 5260 | 5770 |
| O=C(O)CCCCCCCCCCCNC(=O)NC12CC3CC(CC(C3)C1)C2 | 0.971 (inactive) | 0.546 | 5310 | 5470 |
| CCCCC[C@H](O)/C=C/[C@H]1[C@H](O)CC(=O)[C@@H]1CCCCCCCO | 0.891 (inactive) | 2.02 | 5100 | 5730 |
| O=C1O/C(=C/Br)CC[C@H]1c1cccc2ccccc12 | 1.14 (inactive) | 0.781 | 3970 | 3470 |
| CCCCC[C@H](O)/C=C/[C@H]1[C@H](O)CC(=O)[C@H]1C/C=C\CCCC(=O)O | 0.969 (inactive) | 1.41 | 5730 | 5910 |
| O=C(O)CCC/C=C\C[C@@H]1[C@@H](/C=C/[C@@H](O)COc2ccccc2)[C@H](O)C[C@@H]1O | 0.956 (inactive) | 1.11 | 6410 | 6700 |
| COC(=O)CCCCCC[C@@H]1[C@@H](CCC(O)C#Cc2ccccc2F)[C@H](O)C[C@@H]1O (stereo not given in full) | 1.01 (inactive) | 0.855 | 5830 | 5780 |

| SMILES | fold change [1] | fold change [2] | cell count [3] | cell count [4] |
| --- | --- | --- | --- | --- |
| CCCCC[C@H](O)/C=C/[C@H]1CCC(=O)[C@@H]1C/C=C\CCCC(=O)O | 0.932 (inactive) | 1.35 | 6060 | 6510 |
| CCCCC[C@H](O)CC[C@@H]1[C@H]2Cc3cccc(OCC(=O)O)c3C[C@H]2C[C@H]1O | 0.95 (inactive) | 1.46 | 6200 | 6530 |
| CCN(CC)c1ccc(C2=C(Cl)C(=O)c3ncccc3C2=O)cc1 | 1.01 (inactive) | 1.74 | 4440 | 4390 |
| CCCCC/C=C\C=C\CCCCCCCCC(=O)O | 1.07 (inactive) | 1.02 | 5840 | 5480 |
| CC(C)OC(=O)CCC/C=C\C[C@@H]1[C@@H](/C=C/C(=O)COc2cccc(C(F)(F)F)c2)[C@H](O)C[C@@H]1O | 0.979 (inactive) | 1.05 | 6150 | 6280 |
| CCCCCCCCCCCCCCOc1ccc(C(=O)O)o1 | 0.937 (inactive) | 1 | 5650 | 6030 |
| O=C(CN=C(c1ccccc1)c1ccccc1)OCc1ccccc1 | 0.875 (inactive) | 1.1 | 5290 | 6050 |
| CCCCC/C=C\C/C=C\C/C=C\CCCC/C=C\CCC(=O)O | 0.938 (inactive) | 0.754 | 5780 | 6170 |
| CCCCCCCC/C=C\CCCCCCCC(=O)NCC | 1.03 (inactive) | 0.997 | 6050 | 5880 |
| CCCCC/C=C\C/C=C\C/C=C\C/C=C\CCCC(=O)S[C@H](COCCCCCCCCCCCCCCCC)COP(=O)([O-])OCC[N+](C)(C)C | 1.09 (inactive) | 0.9 | 5810 | 5360 |
| CCCCCCCC/C=C\CCCCCCCC(=O)c1nc2ncccc2o1 | 0.938 (inactive) | 0.974 | 5390 | 5740 |
| CCCCC/C=C\C/C=C\C/C=C\C/C=C\CCCC(=O)Oc1ccc2ccc(=O)oc2c1 | 0.939 (inactive) | 0.946 | 5890 | 6270 |
| CC(C)CCCCCCC/C=C\C(=O)O | 0.991 (inactive) | 0.344 | 5830 | 5880 |
| CCCCCC#CCC#CCCCCCCCC(=O)O | 0.999 (inactive) | 0.839 | 6260 | 6270 |
| CC(C)ON(CC(=O)NO)S(=O)(=O)c1ccc(-c2ccccc2)cc1 | 0.989 (inactive) | 1.73 | 6160 | 6240 |
| CCCCC[C@H](O)/C=C/[C@@H]1[C@@H](C/C=C\CCCC(=O)OCC(O)CO)[C@@H](O)C[C@H]1O (stereo not given in full) | 0.942 (inactive) | 1.39 | 5810 | 6170 |
| CCCCC/C=C\C/C=C\C/C=C\CCCCC(=O)OC | 1.06 (inactive) | 0.952 | 6900 | 6530 |
| NC(=Nc1ccc(F)cc1)NO | 1.01 (inactive) | 1.07 | 5540 | 5470 |
| CCCCC[C@H](O)/C=C/[C@@H]1[C@H](C/C=C\CCCC(=O)NCCO)[C@@H](O)C[C@H]1O | 1.11 (inactive) | 0.881 | 6440 | 5790 |
| CCCCCCCCCC(=O)N[C@@H](CN1CCOCC1)[C@@H](O)c1ccccc1 | 0.924 (inactive) | 0.927 | 5480 | 5940 |

| SMILES | fold change [1] | fold change [2] | cell count [3] | cell count [4] |
| --- | --- | --- | --- | --- |
| CCCCN=C(N)NO | 1.06 (inactive) | 1.14 | 6280 | 5930 |
| CCCCCCCC/C=C\CCCCCCCCCCCCCC(=O)N[C@@H](CO)[C@H](O)/C=C/CCCCCCCCCCCCC | 0.996 (inactive) | 0.823 | 5810 | 5830 |
| CCCCCCCC/C=C\CCCCCC(=O)OC | 0.895 (inactive) | 0.755 | 5020 | 5610 |
| CCCCCCCC/C=C\CCCCCCCC(=O)C(F)(F)F | 0.972 (inactive) | 0.952 | 6200 | 6380 |
| CCCCC/C=C\C/C=C\CCCCCCCC(=O)OCC(COC(=O)CCCCCCCCCCCCCCC)OC(=O)CCCCCCC/C=C\CCCCCCCC (stereo not given) | 1.03 (inactive) | 0.903 | 5950 | 5790 |
| COc1ccc(C[C@H](N)C(=O)N[C@H]2[C@@H](O)[C@H](n3cnc4c(N(C)C)ncnc43)O[C@@H]2O)cc1 | 0.887 (inactive) | 1.17 | 1130 | 1270 |
| CCCCCCCCCCCCCCCC(=O)NCCS(=O)(=O)O | 1.07 (inactive) | 0.86 | 6370 | 5950 |
| CCCCC[C@@](C)(O)/C=C/[C@@H]1C(C/C=C\CCCC(=O)O)[C@@H](O)C[C@H]1O (stereo not given in full) | 0.939 (inactive) | 1.76 | 6110 | 6510 |
| O=C(CCc1ccc(O)c(O)c1)N[C@@H](CC(=O)OCc1ccccc1)C(=O)OCc1ccccc1 | 1.01 (inactive) | 0.94 | 6350 | 6270 |
| CCCCC/C=C\C/C=C\C/C=C\CCCCCCC(=O)OCC | 1.05 (inactive) | 0.794 | 6480 | 6160 |
| CCCCCC(=O)CC[C@@H]1[C@@H](CCCCCCC(=O)O)[C@@H](O)C[C@H]1O | 0.953 (inactive) | 1.23 | 6140 | 6450 |
| CC(C)=CCC/C(C)=C/CC/C(C)=C/CC[C@]1(C)CCc2cc(O)c(C)c(C)c2O1 | 0.98 (inactive) | 0.749 | 5370 | 5480 |
| CCCCCCCCCCCCCCCCCC(=O)NCCS(=O)(=O)O | 1.11 (inactive) | 0.61 | 6120 | 5530 |
| CCCCC[C@@H](O)/C=C/[C@H]1C(=O)C[C@H](O)[C@@H]1C/C=C\CCCC(=O)O | 0.996 (inactive) | 1.65 | 6010 | 6040 |
| CCCCCCC(Sc1nc(Cl)cc(NCc2ccc(-c3ccccc3)cc2)n1)C(=O)O (stereo not given) | 0.993 (inactive) | 1.34 | 6140 | 6180 |
| CCCCCCCCCCCC1N[C@H](C(=O)O)CS1 (stereo not given in full) | 0.939 (inactive) | 1.06 | 5330 | 5670 |
| N[C@@H](CCC(=O)N[C@@H](CSN=O)C(=O)NCC(=O)O)C(=O)O | 0.991 (inactive) | 0.986 | 5550 | 5600 |
| CCCCC[C@H](O)/C=C/[C@@H]1[C@@H](CCCCCCC(=O)O)[C@H](O)C[C@H]1O | 0.962 (inactive) | 1.22 | 6020 | 6250 |
| COc1cc(C[C@H]2COC(=O)[C@@H]2Cc2ccc(O)c(OC)c2)ccc1O | 0.981 (inactive) | 0.938 | 5500 | 5600 |
| O=C(CCCC[C@@H]1SC[C@@H]2NC(=O)N[C@@H]21)NCCCC[C@H](NC(=O)CCN1C(=O)C=CC1=O)C(=O)O | 0.911 (inactive) | 0.469 | 5380 | 5910 |

From PubChem BioAssay
